“And” between values parts separate entries of the source, which are not always exact repeats. Equal entries are not always repeated. About 1,300 (0.68%) of roughly 190,000 compounds were called active. Many of the other results were omitted from the sample, so actives are more common in it than they were. Unmarked numbers belong to inactive results. Cut-off read from the data, not from the text of the source: active = inhibition above about 50%; inactive = the rest.
The compounds below were run against Mannose-6-phosphate isomerase (Homo sapiens) (UniProt P34949) (assay: MPI inhibition at elevated mannose 6-phosphate – biochemical, fluorescence intensity, high mannose 6-phosphate, primary screen (AID 1220)). Conditions: recombinant PMI enzyme, coupled fluorescence intensity; at 20 µM; stronger effect = higher value.
Sequence of Mannose-6-phosphate isomerase (Homo sapiens) (P34949 whole entry, looked up): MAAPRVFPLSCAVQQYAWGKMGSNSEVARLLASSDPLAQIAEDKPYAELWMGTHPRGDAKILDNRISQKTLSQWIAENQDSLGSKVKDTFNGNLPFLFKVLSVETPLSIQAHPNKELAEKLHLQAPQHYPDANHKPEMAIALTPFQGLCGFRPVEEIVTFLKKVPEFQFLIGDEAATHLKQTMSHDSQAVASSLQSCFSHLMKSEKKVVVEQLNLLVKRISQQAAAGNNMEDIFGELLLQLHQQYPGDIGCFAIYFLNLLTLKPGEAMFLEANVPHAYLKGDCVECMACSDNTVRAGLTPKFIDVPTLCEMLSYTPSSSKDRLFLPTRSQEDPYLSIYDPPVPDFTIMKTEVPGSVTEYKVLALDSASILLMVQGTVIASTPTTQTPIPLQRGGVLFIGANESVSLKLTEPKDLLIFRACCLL

Structure (SMILES) | inhibition
O=C(CSc1ccc(Cl)cc1)Nc1cccc(-c2nc3ncccc3o2)c1 | -3.6%
O=C1CSc2ccc(C(=O)NCCC3=CCCCC3)cc2N1 | -5.5%
C[C@@H]1NC(=O)[C@H](CCCN=C(N)N)NC(=O)c2cc([N+](=O)[O-])cc(I)c2OCC[C@@H](C(N)=O)NC1=O | -20.7%
Cc1ccc(-n2c(N)c(S(=O)(=O)c3ccccc3)c3nc4ccccc4nc32)cc1 | 0.2%
Cc1c(Br)c(=O)oc2c(Br)c(O)c(O)cc12 | -33.8%
CCn1c2ccccc2c2nc3cc(C(=O)O)ccc3nc21 | 33.7%
COc1ccc(S(=O)(=O)c2ccc(OC)cc2)cc1 | 6.7%
Cc1ccc(NC2=C(NC(=O)c3ccccc3)C(=O)c3ccccc3C2=O)cc1Cl | 14%
c1cnc2c(c1)ccc1cccnc12 | -13% and -7.3%
Nc1ncc(-n2cncn2)c(-c2ccc(Cl)cc2)n1 | 9.9%
COc1cccc2c(=O)c(SC(F)(F)C(F)C(F)(F)F)c(C)[nH]c12 (stereo not drawn) | 6.8%
O=C(COc1cccc(C(F)(F)F)c1)N1CCN(c2ccc(O)cc2)CC1 | 50.6% (active)
COC(=O)c1ccc(/C=N/NC(=O)CNc2cccc(C)c2)cc1 | 9.8%
COc1ccc2nc(S(=O)Cc3ncc(C)c(OC)c3C)[nH]c2c1 (stereo not drawn) | 50% (active)
N#CC(=C=[N-])C1=C(C#N)C(c2ccccc2F)C([n+]2ccccc2)C(O)(C2CC2)N1 (stereo not drawn) | 21.1%
COc1ccccc1-n1c(=S)[nH]c2c(sc(=S)n2-c2ccccc2)c1=O | -3.7%
c1ccc(N2CCN(c3cnc4ccccc4n3)CC2)cc1 | 5%
Cc1ccn(-c2cc(O)c(-n3ccc(C)n3)cc2O)n1 | 13.9%
CC(C)CSc1n[nH]c(=S)s1 | -41%
Cc1cccc(N=C2NN=C(c3c(C)[nH]c4ccccc34)CS2)c1 | -7%
O=C(NCc1nc2ccccc2[nH]1)C1=C[C@H](c2ccccc2)C[C@H](OCc2ccc(CO)cc2)O1 | 11%

Structure (SMILES) | inhibition
COc1ccc2c(c1)CCc1sc(NC(=O)c3ccco3)nc1-2 | 60.6% (active)
Cc1nn(-c2ccccc2)c2c1C1(C(=O)N3c4c(cccc41)C(C)CC3(C)C)C(C#N)=C(N)O2 (stereo not drawn) | 21%
Cc1ccc(C2C(C#N)=C(N)SC(N)=C2C#N)o1 | -7.3%
Cc1nc(Nc2ccc(Cl)cc2)c2nnn(Cc3ccccc3)c2n1 | 3.1%
N#CC1=C(N)C2=C(N3CCCCC3)CCCC2C1(C#N)C#N (stereo not drawn) | 11.7%
c1ccc2c(CCNc3ncnc4nc[nH]c34)cccc2c1 | 10%
Nc1cccnc1-n1nc(C(F)(F)F)cc1C(F)(F)F | -0.6%
CC(C)/C(=N/Nc1ccccc1[N+](=O)[O-])c1ccccc1 | 54.4% (active)
Cc1cc(N)ccc1NC(=O)c1ccccc1 | 12.9%
CCS(=O)c1ccccc1C(=O)O (stereo not drawn) | 9.5%
CCOC(=O)Cn1c(=O)oc2cc(S(=O)(=O)Nc3ccc(F)cc3)ccc21 | -4.3%
CCCn1c(C)cc(C)c(C#N)c1=O | -3.4%
COc1ccccc1-c1nc2cc3ccccc3cc2nc1-c1ccccc1 | 50.6% (active)
CCOC(=O)c1c(-c2ccsc2)csc1N | 59.8% (active)
COc1cc(CNc2ccc(O)cc2)cc(Br)c1OCc1ccccc1 | 49.4%
O=C(O)C1CN(c2nc(Cl)ccc2[N+](=O)[O-])C1 | 47.3%
CCCC(=O)NC(c1ccco1)c1cc([N+](=O)[O-])c2cccnc2c1O (stereo not drawn) | 7.9%
COc1cc(NC(=O)C2=C(N3CCOCC3)/C(=C/c3ccc(Cl)cc3)CC2)cc(OC)c1OC | 23.9%
CCOc1ccccc1NC(=O)Cn1nnc(-c2ccc(OCC)c(OCC)c2)n1 | -1.1%
O=C(CSc1nc(O)cc(=O)[nH]1)N1c2ccccc2Sc2ccccc21 | 7.8%
CCn1cc(C(=O)N2CCn3c(nc4ccccc43)C2)c(=O)c2ccc(C)nc21 | -2%

Structure (SMILES) | inhibition
COc1ccc2nc(SC)c(C#N)cc2c1 | 52.1% (active)
CCCn1c(C)cc(C(=O)COc2ccc(C)nc2[N+](=O)[O-])c1C | 3.2%
COc1ccc(/C=N/c2c(-c3ccc(OC)cc3)nc3n2CCS3)cc1 | 57.2% (active)
O=S(=O)(c1ccc2c(c1)oc1ccccc12)N1CCOCC1 | 3.7%
Cc1c2c(nc3c(C(=O)NC4CC4)cnn13)CCCC2 | -0.9%
Nc1cc(OCC(F)(F)F)cc(OCC(F)(F)F)c1 | 56.9% (active)
CC1=CC(=O)C=C(C)C1=NOC(=O)/C=C\c1ccccc1 | 22%
COc1ccc(CN2CCN(C(=O)c3cc(OC)c(OC)c(OC)c3)CC2)cc1OC | -8.2%
Cc1cc(N2CCOCC2)nc2ccc(NC(=S)N3CCN(c4ccccc4)CC3)cc12 | 52.5% (active)
CCC(=O)NC(c1ccccc1OC)c1ccc2cccnc2c1O (stereo not drawn) | 50.2% (active)
Cc1ccc(C(=O)c2c[nH]cc2-c2ccccc2)cc1 | 4.1%
O=C(CCN1CCOCC1)c1ccc(Cl)cc1 | 26.3%
CN(C)c1nc(OCCOC(=O)c2ccccc2)nc(N(C)C)n1 | 10%
O=C(Nc1ccccc1NC(=O)C1CCCO1)c1ccco1 (stereo not drawn) | 51.8% (active)
COc1ccc(NC(=O)c2cc3c(=O)n4ccccc4nc3n2C)c(OC)c1 | 6.3%
Cc1nccn1Cc1cccc2ccccc12 | -0.7%
Cc1ccc(NC(=O)CSc2nc(N)c(-c3ccccc3)c(=O)[nH]2)cc1Cl | -0.7%
Cc1ccc(NC(=S)Nc2ccc3cn[nH]c3c2)cc1 | 57.8% (active)
CCOc1cc(CNCc2ccccn2)cc(Cl)c1OC | -0.7%
Cc1nn(Cc2c(F)c(F)c(F)c(F)c2F)c(C)c1NC(=O)c1ccc(COc2cc(Cl)ccc2Cl)cc1 | 0.7%
O=C1C2C3C=CC(C3)C2C(=O)N1c1ccccc1OS(=O)(=O)c1ccccc1 (stereo not drawn) | -5%

Source: PubChem BioAssay AID1220 (Sanford-Burnham Center for Chemical Genomics, 2008)
